# Measurements published in PubChem BioAssay (NCI).
# The panel holds about 83,000 compounds, 20% with a hit somewhere; the sample as a whole holds those more often.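 Note: values are percent growth. 100 is the growth of untreated cells, values between 100 and 0 indicate rising inhibition; between -100 and 0 indicates cell death.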 Calls of active or inactive are those of the source. Rule for the calls: active = growth percent below 10; inactive = the rest.
# Test system: IGROV1 ovarian
# Assay: NCI-60 one-dose screen, 48 h (100 = growth as untreated, 0 = no growth, -100 = all killed)
# Conditions: 10 µM unless noted
row,Structure (SMILES),growth
1,Oc1ccc(Cc2ccc(O)c3ncccc23)c2cccnc12,7.8% (active)
2,CO[C@]12C=C/C(=C(/C(=O)OCc3cccnc3)C(=O)CCCCCCCC[C@]3(OC)C=C/C(=C(/C(=O)OCc4cccnc4)C(=O)CCCCCCCC1)O3)O2,-66.7% (active)
3,CC(C)=CCC[C@](C)(O)C1CC[C@]2(C)[C@@H]1CC[C@@H]1[C@@]3(C)CC/C(=N\OCCC#N)C(C)(C)[C@@H]3CC[C@]12C (stereo partly specified),97.4% (inactive)
4,Cn1cc(-c2ccc3c(Nc4cccc(NC(=O)Nc5cccc(F)c5)c4)ncnc3c2)cn1,23.8% (inactive)
5,O=c1oc2ccccc2cc1-c1nn(-c2ccccc2)cc1/C=N/Nc1nc(-c2ccccc2)c(N=Nc2ccccc2)s1,81.7% (inactive)
6,CCCNNC(=O)c1ccc(CNC(=O)/C=C/c2ccccc2)cc1,30.5% [2.5 µM] (inactive)
7,C=C(CNCCO)[C@@H]1CC[C@]2(CO)CC[C@]3(C)[C@H](CC[C@@H]4[C@@]5(C)CCC(NCCO)C(C)(C)[C@@H]5CC[C@]43C)[C@@H]12 (stereo partly specified),80.4% (inactive)
8,COc1cccc(-c2cc(-c3ccc(Nc4nc(Nc5ccc(Cl)cc5)nc(Nc5ccc(Cl)cc5)n4)cc3)nc(N)c2C#N)c1,10.1% (inactive)
9,CC(C)C(=O)Nc1ncc(C(=O)NCCN(Cc2ccccc2)C(=O)c2ccc(S(=O)(=O)Nc3ccccc3)cc2)s1,105% (inactive)
10,CN1CCN(Cc2ccc(NC(=O)c3cncc(C#Cc4cnc(N)c5ccc(C#N)cc45)c3)cc2C(F)(F)F)CC1,-64.1% (active)
11,COc1ccc2c(c1)c(-c1nc(-c3cn(C)c4ccncc34)cs1)cn2C,-2.51% (active)
12,O=C(OCC(O)(CO)C(=O)NC12CC3CC(CC(C3)C1)C2)c1ccc(Cl)cc1 (stereo unspecified),110% (inactive)
13,Cn1ccnc1C(=O)/C=C/c1ccc(CC(=O)Nc2cc(F)c(F)c(F)c2)cc1,29% (inactive)
14,Cc1ccc(Nc2cc(N)nc(N)n2)cc1,92.4% (inactive)
15,Cc1nc2ccccc2c(/C=C/c2ccc(Cl)cc2)c1C(=O)/C=C/c1ccccc1,0.031% (active)
16,NS(=O)(=O)Oc1cccc(-c2nc3sccn3c2-c2ccccc2)c1,54.4% (inactive)

# Test system: OVCAR-3 ovarian
# Assay: as above
# Conditions: 10 µM unless noted
row,Structure (SMILES),growth
1,CNC(=O)c1cc(Oc2ccc3nc(NC(=O)Nc4ccc(F)cc4F)sc3c2)ccn1,74.7% (inactive)
2,CCOC(=O)c1c2c(n3ccc(NC(=O)CCN4CCCC4)cc13)C(=O)c1ncccc1C2=O,-85.9% (active)
3,CNC(=O)c1cc(Oc2ccc3nc(NC(=O)c4cc(C(F)(F)F)cc(C(F)(F)F)c4)sc3c2)ccn1,12% (inactive)
4,CC(=O)CC(=O)c1ccccc1.[Cu+2],114% (inactive)
5,O=c1c2cccc3c(N4CCOCC4)ccc(c32)c2nc3ccccc3n12,100% (inactive)
6,CN(C)C(=O)OCc1ccc2c(Cl)cc(Cl)c(O)c2n1,30.6% (inactive)
7,COc1ccc(-c2ccc(-c3ccc(C(=N)N)nc3)s2)cc1,-87.1% (active)
8,CN1CCN(c2ccc(Nc3ncc4[nH]c(=O)n(Cc5ccccc5N)c4n3)cc2)CC1,102% (inactive)
9,NC(=N\N=C/c1ccc(Cl)cc1Cl)/C(N)=N\N=C/c1ccc(Cl)cc1Cl,21.5% (inactive)
10,C=C1C(=O)O[C@H]2[C@H]1CC/C(COC(=O)NCc1ccc(Cn3c(=O)sn(CCCC)c3=O)cc1)=C\CC[C@@]1(C)O[C@@H]21,-28.6% (active)
11,FC(F)(F)c1cccc(-c2nnn(Cc3cc(-c4cccc(Cl)c4)no3)n2)c1,114% (inactive)
12,O=C(c1ccc(F)cc1)C1CCN(CCn2c(=O)[nH]c3ccccc3c2=O)CC1,96.9% (inactive)
13,Cc1ccc(C2(C)NC(=O)N(CC(=O)Nc3cccc(C)c3)C2=O)cc1 (stereo unspecified),111% (inactive)
14,COc1ccc(C(=O)C2OC3=C(C(=O)CC(C)(C)C3)C2c2cccc(Oc3ccccc3)c2)cc1 (stereo unspecified),103% (inactive)
15,CC1(C)C2=C(C(=O)N1Cc1ccccc1)C(c1ccco1)N(C(=O)C1CCC1)CCN2 (stereo unspecified),107% (inactive)
16,COc1ccc(Nc2nccc(Nc3ccc4[nH]ncc4c3)n2)cc1,48.9% (inactive)
17,Cc1nn(-c2ccccc2)c(Oc2ccccc2)c1/C=N/NC(=O)Cn1c(=O)sc2ccccc21,61.6% (inactive)
18,CCN1C(=O)N(CC)C2C1NC(=S)N2/N=C/C=C/c1cccs1 (stereo unspecified),2.01% (active)
19,O=C(Nc1ncc(Cc2ccc(Cl)cc2)s1)c1ccc2c(c1)OCCO2,2.45% (active)
20,C#Cc1ccc(NC(=O)Cc2ccc(/C=C/C(=O)c3nccn3C)cc2)cc1,12% (inactive)

row,Structure (SMILES),growth
1,CN(C)CCOc1nc2c3cc([N+](=O)[O-])ccc3nn2c2ccccc12,63.7% (inactive)
2,CCN(CC)CCCC(Nc1c2ccc(Cl)cc2nc2ccc(OC)cc12)c1ccncc1 (stereo unspecified),95.6% (inactive)
3,CCOC(=O)c1cnc2sc(-c3ccc(OC)cc3)nc2c1Cl,108% (inactive)
4,COc1ccc2c(O)cc3c(c2c1)[C@H](CCl)CN3C(=O)c1cc2cc(NC(=O)CCN3CCOCC3)ccc2[se]1,-7.3% (active)
5,Oc1ccc(Cc2ccc(O)c3ncccc23)c2cccnc12,14.1% (inactive)
6,CO[C@]12C=C/C(=C(/C(=O)OCc3cccnc3)C(=O)CCCCCCCC[C@]3(OC)C=C/C(=C(/C(=O)OCc4cccnc4)C(=O)CCCCCCCC1)O3)O2,-95.5% (active)
7,CC(C)=CCC[C@](C)(O)C1CC[C@]2(C)[C@@H]1CC[C@@H]1[C@@]3(C)CC/C(=N\OCCC#N)C(C)(C)[C@@H]3CC[C@]12C (stereo partly specified),93.2% (inactive)
8,Cn1cc(-c2ccc3c(Nc4cccc(NC(=O)Nc5cccc(F)c5)c4)ncnc3c2)cn1,44.7% (inactive)
9,O=c1oc2ccccc2cc1-c1nn(-c2ccccc2)cc1/C=N/Nc1nc(-c2ccccc2)c(N=Nc2ccccc2)s1,57.1% (inactive)
10,CCCNNC(=O)c1ccc(CNC(=O)/C=C/c2ccccc2)cc1,47.6% [2.5 µM] (inactive)
11,C=C(CNCCO)[C@@H]1CC[C@]2(CO)CC[C@]3(C)[C@H](CC[C@@H]4[C@@]5(C)CCC(NCCO)C(C)(C)[C@@H]5CC[C@]43C)[C@@H]12 (stereo partly specified),80% (inactive)
12,COc1cccc(-c2cc(-c3ccc(Nc4nc(Nc5ccc(Cl)cc5)nc(Nc5ccc(Cl)cc5)n4)cc3)nc(N)c2C#N)c1,-52.7% (active)
13,CC(C)C(=O)Nc1ncc(C(=O)NCCN(Cc2ccccc2)C(=O)c2ccc(S(=O)(=O)Nc3ccccc3)cc2)s1,106% (inactive)
14,CN1CCN(Cc2ccc(NC(=O)c3cncc(C#Cc4cnc(N)c5ccc(C#N)cc45)c3)cc2C(F)(F)F)CC1,3.19% (active)
15,COc1ccc2c(c1)c(-c1nc(-c3cn(C)c4ccncc34)cs1)cn2C,-77.6% (active)
16,O=C(OCC(O)(CO)C(=O)NC12CC3CC(CC(C3)C1)C2)c1ccc(Cl)cc1 (stereo unspecified),101% (inactive)
17,Cn1ccnc1C(=O)/C=C/c1ccc(CC(=O)Nc2cc(F)c(F)c(F)c2)cc1,-33.9% (active)
18,Cc1ccc(Nc2cc(N)nc(N)n2)cc1,99.6% (inactive)
19,Cc1nc2ccccc2c(/C=C/c2ccc(Cl)cc2)c1C(=O)/C=C/c1ccccc1,-35.1% (active)
20,NS(=O)(=O)Oc1cccc(-c2nc3sccn3c2-c2ccccc2)c1,39.1% (inactive)
